Many of the other results were omitted from the sample, so hits are more common in it than they were.
mHTT-CaM PPI inh: mHTT-calmodulin interaction abrogation; inhibition, % at 15 µM; AID 1671202; AlphaScreen His-mHTT/GST-CaM binding, luminescence; P42858; 190,000 compounds, 3.6% hits;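 note: 0% = both proteins with DMSO and 100% = one protein alone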
Pf apPOL block: Pf-apPOL DNA polymerase inhibition. Recombinant Pf-apPOL, molecular beacon fluorescence, 1.5 h. inhibition, % at 10 µM. 210,000 compounds, 0.25% hits
Starred values were filed as active, the others as inactive; · = no result given. Cut-off read from the data, not from the text of the source: active = inhibition above about 50%; inactive = the rest.

SMILES	mHTT-CaM PPI inh	Pf apPOL block
O=C(Cc1nc(-c2ccccn2)n[nH]1)Nc1ccccc1	73*	-4
Cc1ccnc(NC(c2ccncc2)c2ccc3cccnc3c2O)c1 (centres undefined)	100*	5
CCSc1nccc(=O)[nH]1	-9	6
COc1ccc(O)c(/C=C2\C(=O)Nc3ccc(Br)cc32)c1	91*	-7
COc1ccc(C(=O)N2CCc3c(c(C(=O)NCc4cccc(C)c4)nn3C)C2)cc1	10	0
CC[C@@H]1C(c2cccc(Cl)c2)=NN(c2ccccc2)[C@H]1C(=O)N1CCOC1=O	-61	-6
COc1cc(/C=C2\C(=O)ON=C2C)ccc1OCc1cccc(F)c1	100*	8
COc1cccc(C2C(C(=O)Nc3ccccc3)=C(C)Nc3nc(-c4ccccc4)nn32)c1OC (centres undefined)	70*	7
COC(=O)c1cnc2nc(C)ccc2c1Nc1ccc(C)c(Cl)c1	78*	0
Cc1ccnc(Nc2nc(-c3sc(N)nc3C)cs2)c1	66*	-5
CCCN1C(=O)Cc2cc(C(=O)N3CCCCCC3)ccc21	8	-2
Cc1ccc(=O)n(CC(=O)NC(C)c2ccccc2)n1 (centres undefined)	-10	-12
COc1ccc(C(=O)N2CCc3c(c(C(=O)NCc4ccccc4)nn3C)C2)cc1	56*	-10
COc1ccc(-c2csc(Nc3ccccn3)n2)cc1OC	50	-5
O=S(=O)(Nc1ccc(F)cc1)c1cccnc1Nc1cccc(Cl)c1	93*	6
CC1=NN(c2nc(-c3ccc(C)cc3)cs2)C(=O)/C1=C/c1ccc(N(C)C)cc1	56*	-9
O=C(Nc1ccc(F)c(F)c1)C1CCN(c2cc(N3CCSCC3)ncn2)CC1	0	1
Cc1ccc(C)c(N2CCN(C(=O)C3CCC3)CC2)c1	0	-4
COc1cc(CN2CCCCCC2)cc(I)c1O	-6	-1
COc1cccc(CN2CCc3nc(Nc4ccc(F)cc4)ncc3C2)c1OC	100*	-3
O=C(COc1ccc(Cl)cc1)NCCCN1CCOC(c2ccccc2)C1 (centres undefined)	2	-12
CCCN1CCn2cc(C(=O)NCc3ccccc3OC)nc2C1	9	-5
COc1cc(-c2ccc(/C=C(\C#N)c3nc4ccc(C)cc4[nH]3)o2)c(OC)cc1Cl	35	-20
COc1ccc(C(CC(=O)N2CCN(c3ccccc3)CC2)c2c(OC)cc(OC)c3ccc(=O)oc23)cc1 (centres undefined)	56*	-5
O=c1[nH]c(=O)c2sc3nc(-c4ccncc4)cc(C(F)(F)F)c3c2[nH]1	3	-4
SMILES	mHTT-CaM PPI inh	Pf apPOL block
CCN1C=C(C(=O)OCc2cccc(Cl)c2)C(C)=NS1(=O)=O	-34	-1
Cn1c(C2CCN(C(=O)Nc3cccc(Cl)c3F)CC2)cc(=O)n2nccc12	-6	0
COc1ccc(C(=O)Cn2c(C(F)(F)F)nc3ccccc32)cc1	-4	-3
COc1cccc(CNC(=O)c2cc3cn(C4CC4)cc3s2)c1	57*	16
Cc1occc1-c1nnc(-c2ccc([N+](=O)[O-])cc2Cl)o1	2	0
Cc1cccc(-c2noc(C3CCCN3C(=O)Cc3cccc(F)c3)n2)c1 (centres undefined)	25	3
O=C(Nc1ccccc1)C1CC(=O)N(CCc2c[nH]c3ccc(Cl)cc23)C1 (centres undefined)	33	3
CC(C)CC(C(=O)Nc1cccc(O)c1)N1C(=O)c2ccccc2C1=O (centres undefined)	10	-8
COc1ccc(NC(=O)c2c(NCc3ccccn3)sc3c2CCC(C)C3)c(OC)c1 (centres undefined)	49	-17
Cc1ccc(C(=O)N/C(=C/c2ccco2)C(=O)NCCc2ccccn2)cc1C	11	-3
CC1c2cccn2CCN1C(=O)Nc1cccc(C(F)(F)F)c1 (centres undefined)	21	-3
O=C(c1cc(S(=O)(=O)N2CCCCCC2)ccc1Cl)N1CCOCC1	-8	1
Cc1cccc(-n2cnc3cc(C(=O)NC4CCCC4)ccc32)c1	10	4
COc1ccc(CN2CCN(C(=O)c3cccc(F)c3)CC2)cc1	-2	5
CC(C)c1ccc(NC(=O)C(c2ccccc2)N(C)C(=O)c2cnccn2)cc1 (centres undefined)	20	-1
Cc1cc(NC(=O)N2CCn3cccc3C2C(C)C)ccc1Br (centres undefined)	99*	1
Cc1ccc(NC(=O)c2ccc(C(F)(F)F)cc2)cc1N1CCCC1=O	-8	-17
COc1c[nH]n(C(C)(C)C)c(=O)c1=O	5	-1
Cc1cc(C)c(CNC(=O)c2cn3c(n2)CN(CC(C)C)CC3)c(C)c1	71*	0
O=C1NC(=O)[C@H]2[C@@H]1[C@@H](C(=O)c1ccccc1)N1c3ccccc3C=C[C@H]21	58*	·
Cc1ccc(C(=O)Sc2n[nH]c(=O)[nH]c2=O)cc1	98*	12
N#Cc1ccc(-c2ccccc2)[nH]c1=O	4	-8
O=C(Nc1ccc2nsnc2c1)NC1CC1	0	-3
CC(C)C1C(=O)N(Cc2cn(CCC3OCCCO3)nn2)CCS(=O)(=O)N1Cc1ccc(-c2cccc(N(C)C)c2)cc1 (centres undefined)	61*	-6
CCN(CC)c1ccc2cc(C(N)=O)c(=Nc3ccc(C)cc3)oc2c1	10	3
SMILES	mHTT-CaM PPI inh	Pf apPOL block
Cc1ccc(C)c(N2CCN(C(=O)C3CC3)C(C)C2=O)c1 (centres undefined)	1	-2
COc1cccc(/C=C2/SC(=Nc3ccccc3Cl)NC2=O)c1	52*	-55
COc1c(C(=O)N2CCN(c3ccccc3)CC2)sc2cccc(F)c12	64*	0
CCNC(=O)N1CCCC1c1nc2cc(-c3ccc(N(C)C)cc3)ccc2o1 (centres undefined)	84*	-3
Cc1ccccc1C(=O)N1CCc2c(nc3cc(-c4ccccc4Cl)[nH]n3c2=O)C1	33	-3
Cc1c(Cl)cccc1NC(=O)Cn1[nH]c2c(cnc3ccc(F)cc32)c1=O	58*	2
O=C1C(=CC=Cc2ccco2)SC(=S)N1C1CCCCC1	78*	18
CCc1nc(NCCN2CCOCC2)c(C#N)c2c1COC(C)(C)C2	-3	2
Cc1c(C(=O)NCc2ccccn2)oc2ccc(S(=O)(=O)N3CCCCC3)cc12	58*	-10
O=C(Nc1ccccc1Cl)C(=O)NC1CC1	-6	-9
COc1ccc2c(c1)Nc1ccccc1S2	63*	·
O=C(COc1ccccc1F)NCCn1nc(-c2ccco2)ccc1=O	2	-2
Cc1cccc(NS(=O)(=O)c2ccc(Cl)cc2)n1	-2	0
COc1ccc(-c2ccc(CN3C(C(C)C)C(=O)N(Cc4cn(CCC5OCCO5)nn4)CCS3(=O)=O)cc2)cn1 (centres undefined)	45	4
Cc1ccc(-c2ccc(C=C3C(=O)OC(C)(C)OC3=O)o2)cc1	7	4
CC(=O)N/C(=C\c1ccccc1Br)C(=O)NCc1ccc(F)cc1	3	2
O=[N+]([O-])c1cc(F)c(N2CCOCC2)cc1N1CCOCC1	4	-7

Screens from PubChem BioAssay.
